RE007 growth inh: qHTS Assay for Inhibitors of the HIV-1 protein Vpr. S. pombe RE007 Vpr strain, BacTiter-Glo ATP luminescence, 24 h. Potency, µM (highest dose often 92.2 µM), without a hit: at the highest dose activity change, negative = less growth, hits mostly inhibitors. actives 0.21% (n = 360,000); active = well fitted falling curve with a large enough effect; inconclusive = small, poorly fitted or top-dose-only effect; inactive = no such curve, though single readings can be large or run the other way; also: nearly all actives have a fitted effect of over 50% in size
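Fission yeast RE007 carrying one integrated HIV-1 vpr copy, seeded at OD 0.01 in PMG+AL medium with 23 nL pinned compound. Grown 24 h at 30 degrees; viability read by BacTiter-Glo luminescence after 5 min.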
LmPK inhibitor: qHTS Assay for Inhibitors of Leishmania Mexicana Pyruvate Kinase (LmPK); Q27686; purified LmPK, Kinase-Glo ATP luminescence, 1 h; Potency, µM (titrated, usually from 57.5 µM), for the others: at the highest dose activity change, negative = inhibition, hits mostly inhibitors; actives 0.37% (n = 290,000); AID 1721, 2009
Target sequence (Q27686 whole entry, looked up): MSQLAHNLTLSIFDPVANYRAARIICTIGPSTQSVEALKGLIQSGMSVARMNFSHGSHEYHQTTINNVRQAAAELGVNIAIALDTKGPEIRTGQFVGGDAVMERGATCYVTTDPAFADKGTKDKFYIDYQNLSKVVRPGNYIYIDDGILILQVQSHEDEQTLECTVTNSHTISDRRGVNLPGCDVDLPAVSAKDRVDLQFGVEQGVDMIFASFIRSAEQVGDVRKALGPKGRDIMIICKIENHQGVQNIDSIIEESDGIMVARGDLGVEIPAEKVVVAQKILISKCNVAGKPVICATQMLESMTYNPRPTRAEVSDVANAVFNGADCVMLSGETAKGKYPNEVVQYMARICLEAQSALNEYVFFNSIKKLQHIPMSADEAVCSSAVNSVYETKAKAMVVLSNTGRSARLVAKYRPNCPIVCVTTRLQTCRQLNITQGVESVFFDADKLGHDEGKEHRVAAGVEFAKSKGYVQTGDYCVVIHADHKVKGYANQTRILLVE
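In 50 mM imidazole pH 7.2 with 7 mM MgCl2, LmPK (0.1 nM) turned over PEP (0.5 mM) and ADP (0.1 mM) for 1 h at room temperature. Luciferase read-out of ATP.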
Tb PYK inh: qHTS of Trypanosoma Brucei Inhibitors | TbPYK enzyme, Kinase-Glo Plus ATP luminescence, 45 min | AID 624173, 2012 | pyruvate kinase (Trypanosoma brucei), Q57TT1 | actives 0.12% (n = 410,000) | Potency, µM (series often up to 76.8 µM), inactives show at the top dose activity, negative = inhibition, actives largely listed as inhibitors; also: nearly all actives have a fitted effect of over 50% in size
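Luminescent Kinase-Glo Plus end-point after 45 min room-temperature reaction of T. brucei pyruvate kinase started with 130 uM ADP (final). Buffer TEA 50 mM pH 7.2 with KCl, MgCl2, BSA, Tween-20; titration-based qHTS with fitted concentration-effect curves.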
Sm TGR inh: qHTS Assay for the Inhibitors of Schistosoma Mansoni Peroxiredoxins. purified TGR, DTNB reduction, TNB absorbance 405 nm. Potency, µM (top dose mostly 114 µM), for inactives: at the highest dose activity change, negative = inhibition, actives largely listed as inhibitors. actives 3% (n = 360,000). AID 485364, 2010; also: nearly all actives have a fitted effect of over 60% in size
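First, TGR (20 nM dispensed) and NADPH were mixed with compound. Second, a 15 min room-temperature incubation followed. Third, further NADPH and then DTNB were added to start the reaction. Finally, TNB absorbance was monitored kinetically.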
The depositor's hits bear a star; ? = inconclusive; / = not tested or not shown; ! = repeats disagree; [ ] = remark or other dose. Compounds with a hit are over-represented: about 3% of the library has one in this group of screens. Unless noted, calls follow the shape of the dose curve; as a rule, active = well fitted curve in the direction sought with a large enough effect; inconclusive = small, poorly fitted or top-dose-only effect, or another doubt; inactive = no such curve, though single readings can be large; an effect the other way counts as inactive or inconclusive. % is scaled to controls: 0 for no effect and ±100 for the full control effect; potency is read from the fitted curve at half-maximal effect.

SMILES	RE007 growth inh	LmPK inhibitor	Tb PYK inh	Sm TGR inh
O=C1CC(c2ccccc2)CC(=O)C1CS(=O)(=O)c1ccccc1 (stereo not given)	1%	-1%	-22%	0.71µM*
COC(=O)c1ccccc1NC(=O)c1ccc(COc2cccc3ccccc23)o1	-6%	0%	1%	56µM*
CC(=O)NC(c1ccccc1)c1nc(-c2cncnc2)cs1 (stereo not given)	8%[18.4 µM]	/	-6%	/
Cc1cc(C)c(/C=C/c2onc(C)c2S(=O)(=O)N2CCC(C(=O)NCc3ccco3)CC2)c(C)c1	/	/	-2%	-2%
Cc1ccccc1S(=O)(=O)N(C)C[C@H]1OCc2cn(nn2)CCCC(=O)N([C@H](C)CO)C[C@@H]1C	6%	/	8%	/
Cn1c(C(=O)NCc2ccc(F)cc2)cc2c(=O)n(C)c3ccccc3c21	/	/	2%	-2%
Cc1ccc(OCC(=O)c2cc(C)c(C)cc2C)c([N+](=O)[O-])n1	-9%	4%	-9%	16µM*
O=C1c2ccccc2C(Nc2cccc(C(F)(F)F)c2)N1Cc1ccco1 (stereo not given)	-1%	2%	3%	0%
Oc1ccc(C(c2nnnn2C2CCCCC2)N2CCOCC2)cc1 (stereo not given)	-12%	4%	-16%	2.8µM*
Cc1cccc(C(=O)NC2CCN(C(=O)Nc3ccc(F)cc3)CC2)c1	5%	-4%	-9%	40µM*
Cc1ccc(N2C(=O)[C@@H]3C(c4cccnc4)=NO[C@@H]3C2=O)cc1	?	1%	-3%	7.9µM*
CC1=C(c2ccc(Cl)cc2)[N+](=O)C(C)(C)N1[O-]	-9%	-2%	-9%	20µM*
NNc1ccc2nncn2n1	0%	6%	0%	35µM*
Cn1c(N)c(C(=O)CCl)c(=O)n(C)c1=O	-15%	7%	4%	25µM*
COc1ccccc1N1CCN(CC(=O)c2ccc(F)cc2)CC1	-2%	-2%	-3%	22µM*
CCNc1ccc(Br)cc(C(=O)/C=C/c2ccc(Cl)cc2Cl)c1=O	-19%	-12%	-10%	2.2µM*
O=C1/C(=C/c2ccncc2)SC(=S)N1C1CCCCC1	1%	0%	-5%	-15%
CCOc1cc(C(=O)OCC(=O)NCc2ccco2)cc(OCC)c1OCC	1%	3%	-9%	25µM*
CC1=C(C(=O)N2CCN(c3ccc(Cl)cc3)CC2)C2(CCC(C)CC2)OC1=O (stereo not given)	/	/	3%	-16%
OC1CCN(Cc2ccc(OCc3ccccc3)cc2)CC1	-6%	4%	3%	8%
O=C(O)/C=C\C(=O)NNC(=O)c1cc(-c2ccccc2)n[nH]1	21%	6%	-5%	22µM*
Cc1cc(SCNC(=O)c2ccccc2)nc(C(C)C)n1	6%	15%	7%	11µM*
Cc1ccc(C(=O)NC(=S)NCc2ccccc2)cc1	?	-5%	7%	6.3µM*
Cn1c(N)c(C(=O)COC(=O)c2ccccc2C(=O)c2ccc(Cl)cc2)c(=O)n(C)c1=O	7%	/	0%	/
COc1ccc(CNC(=O)CCCOc2cc(=O)n(C)c3ccccc23)cc1	0%	-2%	-1%	1%
SMILES	RE007 growth inh	LmPK inhibitor	Tb PYK inh	Sm TGR inh
Cc1ccc(-c2nc3ccc(Cl)cn3c2Nc2ccc3c(c2)OCCO3)o1	/	/	-5%	28µM*
CCNC(=O)[C@@H]1CCCN1C(=O)[C@H](CCCN=C(N)N)NC(=O)[C@H](CC(C)C)NC(=O)[C@@H](Cc1c[nH]c2ccccc12)NC(=O)[C@H](Cc1ccc(O)cc1)NC(=O)[C@H](CO)NC(=O)[C@H](Cc1c[nH]c2ccccc12)NC(=O)[C@H](Cc1cnc[nH]1)NC(=O)[C@@H]1CCC(=O)N1	/	/	-1%	/
Cc1cccc(-n2c(CNC(=O)c3ccc(S(=O)(=O)N4CCCC4)cc3)n[nH]c2=S)c1	2%	-10%	14µM*	-12%
C/C(=C\c1ccccc1F)C1Nc2cccc3cccc(c23)N1	/	/	-6%	?
CCCOc1ccc(C(=O)CCN2CCN(C(=O)OCC)CC2)cc1	32µM*	-3%	-17%	100µM*
O=S(=O)(c1c(F)cccc1F)N1CCN(Cc2c(O)ccc3ccccc23)CC1	-6%	/	0%	2.2µM*
Cc1oc(-c2ccc(Cl)cc2)nc1CS(=O)CC(=O)N1CCC2(CC1)OCCO2 (stereo not given)	-11%	1%	-3%	20µM*
CC(C)N(CCC(=O)c1ccc2ccccc2c1)Cc1ccccc1	4µM*	/	0%	0.13µM*
CCCCCOc1ccccc1CN1C(=O)C(=O)c2cc(C)ccc21	/	/	0%	-17%
O=C(N/N=C/c1ccc(N2CCCCC2)o1)c1ccccc1[N+](=O)[O-]	/	-9%	?	4µM*
CC(=O)/C=C/n1c(=S)oc2ccccc21	40µM*	-17%	-1%	2.5µM*
Cc1ccc(CNC(=O)Cn2c(=O)oc3ccccc32)o1	3%	-2%	-6%	28µM*
COc1ccc(OCCC(=O)Nc2nccs2)cc1	51%	0%	-5%	/
O=C(O)CCNc1cc(N2CCN(C(=O)c3ccco3)CC2)c2noc3c2c1C(=O)c1ccccc1-3	-16%	-4%	?	16µM*
COCCn1c(-c2ccc(-c3ccccc3Cl)o2)nc2c1c(=O)[nH]c(=O)n2CC(C)C	-1%	0%	-7%	32µM*
Nc1ncnc2c1ncn2[C@@H]1O[C@H](C(=O)N[C@H](CO)Cc2ccc(O)cc2)[C@@H](O)[C@H]1O	1%	/	-2%	/
Nc1c(Cl)cc(C2=NCCn3nc4cc([N+](=O)[O-])ccc4c32)cc1Cl	2%	/	4%	-20%
CSc1nnc(N2C(=O)C(O)=C(C(=O)c3ccco3)C2c2ccc(F)cc2)s1 (stereo not given)	10%	1%	2%	50µM*
Cc1cc(SCC(=O)N(C)C2CCCCC2)nc2ccccc12	2%	/	-6%	/
C=CCOc1cccc(C2C(C(=O)c3ccc(C)o3)=C(O)C(=O)N2CCN(C)C)c1 (stereo not given)	6%	-1%	-6%	35µM*
Cc1nnc(NC(=O)c2nc(SCc3ccccc3F)ncc2Cl)s1	/	/	0%	2%
COC(=O)C1CCCCN1C(=O)CCc1nnc(CCc2c[nH]c3ccccc23)o1 (stereo not given)	11%	0%	-1%	0%
CCN(CC)C(=O)C1=C(C)N(CCC2=CCCCC2)C(=O)C(CC(=O)NCc2cccs2)C1 (stereo not given)	-17%	/	-1%	/
O=C1CCCN1CCC1CCN(C2CC(=O)N(c3ccc(F)cc3)C2=O)CC1 (stereo not given)	32µM*	1%	4%	?
CSc1nnc(N2C(=O)C(O)=C(C(=O)c3ccco3)C2c2cccc(Cl)c2)s1 (stereo not given)	23%	1%	1%	8.9µM*
Clc1cccc(N2CCN(c3nc4ccccc4c4nc(-c5ccccc5)nn34)CC2)c1	/	/	0%	1%

Bioassay records (PubChem BioAssay)
